Reference: the supplement of paper PMC8728848
The sample as a whole holds a higher share of the strongest signals than the screen did.

Legend:
Assay in all cases: glycan array binding signal (z-score within array); higher = stronger binding
Settings in all cases: glycan notation: IUPAC condensed, linker removed
[1] = target: Fuc(a1-2)Gal(b1-3)GalNAc(b1-3)Gal
How it was run: (§1)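 Glycan array data came from 3228 arrays in the Consortium for Functional Glycomics database, and only arrays with an available protein sequence were kept. Glycan names were put into IUPAC-condensed notation, and columns mapping to the same glycan were averaged. The binding signal is a within-array Z-score, averaged across arrays of one protein sequence run at different concentrations or buffers and across linkers. A negative Z-score can be read as non-binding.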

[2] = target: Fuc(a1-2)Gal(b1-3)GalNAc(b1-4)[Neu5Ac(a2-3)]Gal(b1-4)Glc
How it was run: as §1

[3] = target: Fuc(a1-3)[Gal(b1-4)]GlcNAc6S
How it was run: as §1

[4] = target: Fuc(a1-3)[Gal3S(b1-4)]Glc6S
How it was run: as §1

[5] = target: Fuc(a1-3)[Gal3S(b1-4)]GlcNAc6S
How it was run: as §1

[6] = target: Gal(b1-3)GlcNAc(b1-3)Gal(b1-4)Glc
How it was run: as §1

[7] = target: Gal(b1-3)[Fuc(a1-4)]GlcNAc(b1-3)Gal(b1-3)[Fuc(a1-4)]GlcNAc
How it was run: as §1

[8] = target: Gal(b1-3)[GlcNAc(b1-6)]GalNAc
How it was run: as §1

[9] = target: Gal(b1-4)GlcNAc(b1-3)Gal(b1-4)GlcNAc
How it was run: as §1

[10] = target: Gal(b1-4)GlcNAc(b1-3)[Gal(b1-4)GlcNAc(b1-6)]GalNAc
How it was run: as §1

[11] = target: Gal3S(b1-3)[Fuc(a1-4)]GlcNAc
How it was run: as §1

[12] = target: Gal3S(b1-4)Glc
How it was run: as §1

[13] = target: Gal3S(b1-4)[Fuc(a1-3)]Glc
How it was run: as §1

[14] = target: Gal3S6S(b1-4)GlcNAc
How it was run: as §1

[15] = target: Gal6S(b1-4)GlcNAc
How it was run: as §1

[16] = target: Glc(a1-4)Glc
How it was run: as §1

[17] = target: GlcNAc(b1-3)Gal(b1-4)Glc
How it was run: as §1

[18] = target: GlcNAc(b1-3)[GlcNAc(b1-6)]Gal(b1-4)GlcNAc
How it was run: as §1

[19] = target: GlcNAc(b1-4)Gal(b1-4)GlcNAc
How it was run: as §1

[20] = target: Kdn(a2-3)Gal(b1-3)GlcNAc
How it was run: as §1

[21] = target: Neu5Ac(a2-3)Gal(b1-3)GalNAc(b1-3)Gal(b1-4)GlcNAc
How it was run: as §1

[22] = target: Neu5Ac(a2-3)Gal(b1-3)GlcNAc
How it was run: as §1

[23] = target: Neu5Ac(a2-3)Gal(b1-3)[Neu5Ac(a2-3)Gal(b1-4)]GlcNAc
How it was run: as §1

[24] = target: Neu5Ac(a2-3)Gal(b1-4)GlcNAc(b1-2)Man(a1-3)[Neu5Ac(a2-3)Gal(b1-4)GlcNAc(b1-2)Man(a1-6)]Man(b1-4)GlcNAc(b1-4)GlcNAc
How it was run: as §1

[25] = target: Neu5Ac(a2-3)GalNAc
How it was run: as §1

[26] = target: Neu5Ac(a2-3)[GalNAc(b1-4)]Gal(b1-4)Glc
How it was run: as §1

[27] = target: Neu5Ac(a2-3)[Neu5Ac(a2-6)]GalNAc
How it was run: as §1

[28] = target: Neu5Ac(a2-6)Gal(b1-4)GlcNAc(b1-2)Man(a1-6)[GlcNAc(b1-2)Man(a1-3)]Man(b1-4)GlcNAc(b1-4)GlcNAc
How it was run: as §1

[29] = target: Neu5Gc(a2-3)Gal(b1-3)[Fuc(a1-4)]GlcNAc
How it was run: as §1

B1: P-Selectin (Mus musculus), Q01102 (protein)
chain: MAGCPKGSWTPRLRSVILGGAQLIWFSALISELVNQKEVAAWTYNYSTKAYSWNNSRVFCRRHFTDLVAIQNKNEIAHLNDVIPFFNSYYWIGIRKINNKWTWVGTNKTLTEEAENWADNEPNNKKNNQDCVEIYIKSNSAPGKWNDEPCFKRKRALCYTASCQDMSCSNQGECIETIGSYTCSCYPGFYGPECEYVKECGKVNIPQHVLMNCSHPLGEFSFNSQCTFSCAEGYELDGPGELQCLASGIWTNNPPKCDAVQCQSLEAPPHGTMACMHPIAAFAYDSSCKFECQPGYRARGSNTLHCTGSGQWSEPLPTCEAIACEPPEIPIHGSMDCVPSTGTFGYNSSCTFLCAEGFVLKGNDAIQCADSGQWTAPAPFCEALQCPEFPVPSKAQVNCSDPFGTLTYQSVCSFSCDEGSLLVGASVIRCLATGHWNGAPPECQAVSCAPMLSPENGSMTCVQPLGNSTYKSTCQFMCDEGFYLSGPERLDCSPSGHWTGTPPTCEAIKCPGIFAPEQGNLDCSHVHGEFGVGSICHFSCNEDFELLGSENVECTVSGRWSAPPPTCKGITSLPAPAVRCPALTTPGQGTMSCQHHLGSFGPNTTCYFGCKTGFTLRGANSLRCRASGQWTAVTPMCRAVKCSELHMDTAVAMNCSNPWGNFSYGSTCTFQCPEGQSLNGSVRATCREDGHWSDAMPTCQAGTLTIQEALTYLGGAVASTTGLAVGGTLLALLRKRLRKKDDGKCPLNPHSHLGTYGVFTNAAYDPTP
- glycan array binding signal (z-score) [1]: -0.303
- glycan array binding signal (z-score) [2]: -0.426
- glycan array binding signal (z-score) [3]: 2.1
- glycan array binding signal (z-score) [4]: 3.7
- glycan array binding signal (z-score) [5]: 3.95
- glycan array binding signal (z-score) [6]: -0.261
- glycan array binding signal (z-score) [7]: 0.199
- glycan array binding signal (z-score) [8]: -0.4
- glycan array binding signal (z-score) [9]: -0.29
- glycan array binding signal (z-score) [10]: -0.495
- glycan array binding signal (z-score) [11]: 3.6
- glycan array binding signal (z-score) [12]: -0.174
- glycan array binding signal (z-score) [13]: 4.89
- glycan array binding signal (z-score) [14]: 1.4
- glycan array binding signal (z-score) [15]: -0.055
- glycan array binding signal (z-score) [16]: -0.562
- glycan array binding signal (z-score) [17]: -0.616
- glycan array binding signal (z-score) [18]: -0.63
- glycan array binding signal (z-score) [19]: -0.478
- glycan array binding signal (z-score) [20]: -0.37
- glycan array binding signal (z-score) [21]: -0.354
- glycan array binding signal (z-score) [22]: -0.3
- glycan array binding signal (z-score) [23]: -0.297
- glycan array binding signal (z-score) [24]: -0.154
- glycan array binding signal (z-score) [25]: -0.381
- glycan array binding signal (z-score) [26]: -0.331
- glycan array binding signal (z-score) [27]: 0.023
- glycan array binding signal (z-score) [28]: -0.311
- glycan array binding signal (z-score) [29]: 3.75
